Our source for the inhibition values is ChEMBL document CHEMBL3433997, “St. Jude Leishmania screening dataset” (2016).

Holding throughout (assay type): functional
Assay [1] deals with Solute carrier family 2, facilitated glucose transporter member 1 (Homo sapiens) (UniProt P11166). As to the kind of experiment: ST_JUDE_LEISH: Cytotoxicity at 2uM final concentration against transgenic Leishmania Mexicana promastigotes LmGLUT1 that are glucose transport deficient and complemented with the human glucose transporter GLUT1. Activity is measured by DNA content using SYBR green in vitro.

Assay [2] has as its target Hexose transporter 1 (Plasmodium falciparum) (UniProt O97467). As to the kind of experiment: ST_JUDE_LEISH: Cytotoxicity at 2uM final concentration against transgenic Leishmania Mexicana promastigotes LmPfHT that are glucose transport deficient and complemented with the Plasmodium falciparum hexose transporter. Activity is measured by DNA content using SYBR green in vitro.

Assay [3] concerns the target Glucose transporter (Leishmania mexicana) (UniProt O61059). As to the kind of experiment: ST_JUDE_LEISH: Cytotoxicity at 2uM final concentration against transgenic Leishmania Mexicana promastigotes LmGT2 that are glucose transport deficient and complemented with the L. Mexicana glucose transporter 2. Activity is measured by DNA content using SYBR green in vitro.

Chain of Solute carrier family 2, facilitated glucose transporter member 1 (Homo sapiens) (P11166 whole entry): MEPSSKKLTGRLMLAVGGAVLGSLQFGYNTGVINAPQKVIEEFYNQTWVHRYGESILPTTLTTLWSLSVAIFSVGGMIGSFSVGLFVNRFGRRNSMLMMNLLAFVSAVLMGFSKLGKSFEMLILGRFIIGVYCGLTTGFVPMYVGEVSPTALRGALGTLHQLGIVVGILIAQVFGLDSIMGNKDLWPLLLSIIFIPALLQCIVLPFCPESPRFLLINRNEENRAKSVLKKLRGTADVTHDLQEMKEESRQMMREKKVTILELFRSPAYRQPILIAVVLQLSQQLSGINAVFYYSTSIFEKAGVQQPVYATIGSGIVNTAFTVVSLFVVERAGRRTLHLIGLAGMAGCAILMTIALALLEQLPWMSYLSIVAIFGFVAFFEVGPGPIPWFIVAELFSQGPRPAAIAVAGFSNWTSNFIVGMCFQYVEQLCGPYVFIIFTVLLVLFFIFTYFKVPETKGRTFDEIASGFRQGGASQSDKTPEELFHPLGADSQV

On to `Cc1ccc2c(C3=CCN(CCCCC4(C)C(=O)Nc5ccccc54)CC3)c(C)[nH]c2c1` (stereo not drawn), for which the inhibition (in general, the relative decrease from the control value, in per cent) is 0.29% in assay [1], 0.34% in assay [2] and -0.56% in assay [3].
In the same order, the values of `O=C(/C=C/c1ccc(Cl)c(Cl)c1)N1CCC(CN2CCC(c3c(-c4ccc(F)cc4)[nH]c4ccccc34)CC2)CC1` are 0.15%, -1.9% and -4.69%.
The matching figures for `C=C[C@H]1CN2CC[C@H]1C[C@@H]2[C@@H](O)c1ccnc2ccccc12`: -1.24%, 1.12% and 0.13%.
The matching figures for `Cc1cc(C2CCCCN2C)ccc1-c1ccc(C(=O)N2CCc3cc4c(cc32)C2(CCN(C)CC2)CO4)cc1` (stereo not drawn): 3.41%, 0.31% and 1.11%.
In the case of `Cc1ccc(CC(C)NCC(O)c2cccc(C(F)(F)F)c2)cc1F` (stereo not drawn), the inhibition in assay [1] is 6.67%; in assay [2], 6.24%; in assay [3], 5.67%.
In the same order, the values of `CC[C@H]1CN2CC[C@H]1C[C@H]2[C@H](O)c1cc(-c2ccc(F)cc2C)nc2ccc(OC)cc12` are 4.97%, 1.01% and 2.55%.
Take `CN1CC=C(c2c[nH]c3ccc(OCc4ccccc4)cc23)CC1`: the inhibition in assay [1] was found to be 16.2%; in assay [2], 14.4%; in assay [3] it was 14.7%.
In the same order, the values of `O=C(NC1CCN(CCc2c[nH]c3ccc(F)cc23)CC1)c1ncc(-c2ccccc2)[nH]1` are 4.04%, 4.4% and 3.98%.
In the case of `CCc1ccc(CN2CCC(CN(C(=O)c3ccccc3)c3ccc(Cl)cc3)CC2)cc1`, the inhibition amounted to 8.24% in assay [1], 5.97% in assay [2] and 5.04% in assay [3].
The matching figures for `CC(Cc1ccc(NC(=O)[C@H](C)NCCc2cccc(Cl)c2)cc1)NCCc1cccc(Cl)c1` (stereo partly drawn): 2.86%, 0.1% and 0.22%.
For the compound `CC(C)CNCc1ccc(-c2ccc(CN(C(=O)NC3CCCCC3)C3CCN(Cc4ccccc4)CC3)cc2)cc1`, the inhibition in assay [1] is 7.16%; in assay [2], 3.25%; in assay [3], 6.77%.
